# Data: PubChem BioAssay (EPA / NIEHS)
# Records with an inconclusive call do not appear. Calls of active or inactive are those of the source. The calls were made as follows: active = hit-call score of the fitted dose curve at least 0.9, where 1 is the maximum; inconclusive = response in the unintended direction; inactive = score below 0.9.
# What was measured:
# [1] = biological target: Glycogen synthase kinase-3 beta (Homo sapiens) (UniProt P49841); assay: NVS_ENZ_hGSK3b: NovaScreen (NVS) Enzymatic Assay for human Glycogen Synthase Kinase-3 beta (GSK3b) (AID 2283165)
# Glycogen synthase kinase-3 beta (Homo sapiens), sequence (P49841 whole entry, looked up): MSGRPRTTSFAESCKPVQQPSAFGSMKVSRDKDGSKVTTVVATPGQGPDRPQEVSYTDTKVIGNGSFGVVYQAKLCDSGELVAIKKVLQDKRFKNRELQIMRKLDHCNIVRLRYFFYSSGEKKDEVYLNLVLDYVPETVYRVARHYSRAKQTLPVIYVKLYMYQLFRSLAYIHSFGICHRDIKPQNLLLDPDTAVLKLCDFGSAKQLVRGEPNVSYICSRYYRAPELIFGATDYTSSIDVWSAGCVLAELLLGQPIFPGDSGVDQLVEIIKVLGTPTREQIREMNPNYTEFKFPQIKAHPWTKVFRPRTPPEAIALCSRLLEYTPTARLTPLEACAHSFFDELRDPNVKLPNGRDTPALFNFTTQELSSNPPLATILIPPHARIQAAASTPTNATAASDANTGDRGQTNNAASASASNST
# Method in brief: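 Recombinant enzyme with specific fluorescent substrate, 1 h, product separated by electrophoretic mobility shift. Primary duplicate screen at 25 uM; actives (e.g. 30% inhibition) followed in singleton concentration-response to 50 uM. Signal loss fitted versus DMSO.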
# [2] = biological target: human Ephrin type-A Receptor 1 (EphA1), EPHA1 (gene 2041) (UniProt P21709); assay: NVS_ENZ_hEphA1: NovaScreen (NVS) Enzymatic Assay for human Ephrin type-A Receptor 1 (EphA1) (AID 2283158);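 also: activity is signal loss versus DMSO meaning EphA1 kinase inhibition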
# human Ephrin type-A Receptor 1 (EphA1), EPHA1 (gene 2041), sequence (P21709 whole entry, looked up): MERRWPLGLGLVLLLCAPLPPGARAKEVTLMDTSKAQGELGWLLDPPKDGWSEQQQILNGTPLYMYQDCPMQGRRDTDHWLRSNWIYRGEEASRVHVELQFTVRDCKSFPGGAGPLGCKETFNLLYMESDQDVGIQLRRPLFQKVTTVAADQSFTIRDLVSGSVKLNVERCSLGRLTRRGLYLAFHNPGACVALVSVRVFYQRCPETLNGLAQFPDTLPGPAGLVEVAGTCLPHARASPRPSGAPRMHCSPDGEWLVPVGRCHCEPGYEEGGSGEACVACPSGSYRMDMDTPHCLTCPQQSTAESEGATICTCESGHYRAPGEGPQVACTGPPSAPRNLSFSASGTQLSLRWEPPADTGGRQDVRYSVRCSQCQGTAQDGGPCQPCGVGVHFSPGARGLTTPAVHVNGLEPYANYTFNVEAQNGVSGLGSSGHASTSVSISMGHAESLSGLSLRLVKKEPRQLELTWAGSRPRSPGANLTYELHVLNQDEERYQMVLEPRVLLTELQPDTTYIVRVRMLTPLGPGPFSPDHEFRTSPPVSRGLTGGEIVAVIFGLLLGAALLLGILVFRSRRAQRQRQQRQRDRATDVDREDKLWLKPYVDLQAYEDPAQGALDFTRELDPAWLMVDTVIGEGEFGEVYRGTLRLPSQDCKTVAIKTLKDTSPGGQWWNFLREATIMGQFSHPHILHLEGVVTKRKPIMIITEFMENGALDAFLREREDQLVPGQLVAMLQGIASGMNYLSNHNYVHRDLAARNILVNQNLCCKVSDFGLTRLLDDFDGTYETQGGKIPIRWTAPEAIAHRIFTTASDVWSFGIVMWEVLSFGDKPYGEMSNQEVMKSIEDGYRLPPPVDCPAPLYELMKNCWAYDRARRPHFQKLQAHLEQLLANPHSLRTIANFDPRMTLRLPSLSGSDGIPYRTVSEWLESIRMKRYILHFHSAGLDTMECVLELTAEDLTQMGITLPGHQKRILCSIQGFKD
# Method in brief: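 Chemicals first tested in duplicate at 25 uM against recombinant EphA1 with a fluorescent substrate; those passing threshold went to singleton dose-response topping at 50 uM. Activity read 1 h later as mobility-shift fluorescence, loss of signal relative to DMSO.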
# [3] = biological target: human MAP Kinase-Activated Protein Kinase 2 (MAPKAPK2), MAPKAPK2 (gene 9261) (UniProt P49137); assay: NVS_ENZ_hMAPKAPK2: NovaScreen (NVS) Enzymatic Assay for human MAP Kinase-Activated Protein Kinase 2 (MAPKAPK2) (AID 2283178)
# human MAP Kinase-Activated Protein Kinase 2 (MAPKAPK2), MAPKAPK2 (gene 9261), sequence (P49137 whole entry, looked up): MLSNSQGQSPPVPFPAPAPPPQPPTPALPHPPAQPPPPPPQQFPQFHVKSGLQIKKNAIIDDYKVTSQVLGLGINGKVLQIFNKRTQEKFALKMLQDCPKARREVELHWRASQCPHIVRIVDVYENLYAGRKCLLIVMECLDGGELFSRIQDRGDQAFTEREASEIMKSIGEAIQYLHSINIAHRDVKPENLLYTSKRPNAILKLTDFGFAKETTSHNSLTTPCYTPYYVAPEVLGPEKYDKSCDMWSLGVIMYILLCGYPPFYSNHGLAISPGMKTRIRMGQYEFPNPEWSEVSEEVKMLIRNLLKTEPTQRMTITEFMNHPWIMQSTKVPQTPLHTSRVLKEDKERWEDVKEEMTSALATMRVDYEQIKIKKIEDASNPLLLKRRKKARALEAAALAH
# Experimental: NVS_ENZ_hMAPKAPK2 is a biochemical, single-readout assay that uses extracted gene-proteins in a cell-free assay. Measurements were taken 1 hour after chemical dosing in a 384-well plate.NVS_ENZ_hMAPKAPK2 is one of one assay component(s) measured or calculated from the NVS_ENZ_hMAPKAPK2 assay. It is designed to make measurements of enzyme activity, a form of enzyme reporter, as detected with fluorescence intensity signals by Fluorescence and electrophoretic mobility shift technology.Data from the assay component NVS_ENZ_hMAPKAPK2 was analyzed into 1 assay endpoint. This assay endpoint, NVS_ENZ_hMAPKAPK2, was analyzed in the positive analysis fitting direction relative to DMSO as the negative control and baseline of activity. Using a type of enzyme reporter, loss-of-signal activity can be used to understand changes in the enzymatic activity as they relate to the gene MAPKAPK2. Furthermore, this assay endpoint can be referred to as a primary readout, because this assay has produced multiple assay endpoints where this one serves a enzymatic activity function. To generalize the intended target to other relatable targets, this assay endpoint is annotated to the kinase intended target family, where the subfamily is serine/threonine kinase.
# Binding assays used specific radioligands (tritiated, iodinated) with non-radioactive competitive displacement ligands in agonist or antagonist protocols (as indicated) and various reference compounds and inhibitors to titrate specific binding to receptors and transporters. Most enzyme assays (CYPs, kinases, phosphatases, proteases, HDACs) used recombinant protein and specific substrates (fluorescence mostly, some colorimetric and radioactive) and inhibitors, followed by a biochemical separation of substrate and product. All assays for the biochemical HTS were initially run in duplicate at a single concentration (10 uM for CYP450 assays and 25 uM for all others). Assay-chemical combinations meeting a pre-defined threshold (e.g., 30% inhibition and other criteria defined below) were then run in singleton concentration-response format with maximum concentration of 20 uM for CYPs and 50 uM for all others. Each assay was run with positive and negative controls, and concurrent controls on every plate. The follow-up (secondary) screen tested active chemical-pairs in concentration series, as well as a few additional assays not tested in the primary screen, some selected negative inactives, and several cases re-run in the concentration series for confirmatory purposes.
# [4] = biological target: human Insulin Receptor (InsR), INSR (gene 3643) (UniProt P06213); assay: NVS_ENZ_hInsR: NovaScreen (NVS) Enzymatic Assay for human Insulin Receptor (InsR) (AID 2283168)
# Method in brief: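 Fluorescent substrate phosphorylation by recombinant kinase, product resolved by electrophoretic mobility shift, read 1 h after dosing. Screened in duplicate at 25 uM; hits (e.g., 30% inhibition) run in concentration-response to 50 uM; DMSO as baseline.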
# [5] = biological target: Histone deacetylase 3 (Homo sapiens) (UniProt O15379); assay: NVS_ENZ_hHDAC3: NovaScreen (NVS) Enzymatic Assay for human Histone Deacetylase 3 (HDAC3) (AID 2283163)
# Histone deacetylase 3 (Homo sapiens), sequence (O15379 whole entry, looked up): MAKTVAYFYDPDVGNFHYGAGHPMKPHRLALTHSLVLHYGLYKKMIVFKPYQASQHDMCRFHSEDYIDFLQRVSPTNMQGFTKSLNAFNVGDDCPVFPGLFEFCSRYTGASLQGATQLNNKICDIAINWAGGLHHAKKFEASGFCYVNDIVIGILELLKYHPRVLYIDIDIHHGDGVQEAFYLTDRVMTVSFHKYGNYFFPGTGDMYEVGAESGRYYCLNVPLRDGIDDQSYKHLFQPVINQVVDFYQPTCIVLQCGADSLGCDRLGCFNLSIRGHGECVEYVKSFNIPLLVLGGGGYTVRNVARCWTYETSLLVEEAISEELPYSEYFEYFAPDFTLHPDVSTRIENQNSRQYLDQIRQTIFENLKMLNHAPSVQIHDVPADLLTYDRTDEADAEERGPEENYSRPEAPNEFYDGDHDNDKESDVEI
# Method in brief: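 Recombinant human HDAC3 with fluorescent substrate, 1 h after dosing; product separated from substrate by electrophoretic mobility shift and read by fluorescence. Primary screen at 25 uM in duplicate; actives (e.g. ≥30% inhibition) retested in concentration-response up to 50 uM.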
# [6] = biological target: human FYN Proto-Oncogene, Src family Tyrosine Kinase (Fyn), FYN (gene 2534) (UniProt P06241); assay: NVS_ENZ_hFyn: NovaScreen (NVS) Enzymatic Assay for human FYN Proto-Oncogene, Src family Tyrosine Kinase (Fyn) (AID 2283161)
# human FYN Proto-Oncogene, Src family Tyrosine Kinase (Fyn), FYN (gene 2534), sequence (P06241 whole entry, looked up): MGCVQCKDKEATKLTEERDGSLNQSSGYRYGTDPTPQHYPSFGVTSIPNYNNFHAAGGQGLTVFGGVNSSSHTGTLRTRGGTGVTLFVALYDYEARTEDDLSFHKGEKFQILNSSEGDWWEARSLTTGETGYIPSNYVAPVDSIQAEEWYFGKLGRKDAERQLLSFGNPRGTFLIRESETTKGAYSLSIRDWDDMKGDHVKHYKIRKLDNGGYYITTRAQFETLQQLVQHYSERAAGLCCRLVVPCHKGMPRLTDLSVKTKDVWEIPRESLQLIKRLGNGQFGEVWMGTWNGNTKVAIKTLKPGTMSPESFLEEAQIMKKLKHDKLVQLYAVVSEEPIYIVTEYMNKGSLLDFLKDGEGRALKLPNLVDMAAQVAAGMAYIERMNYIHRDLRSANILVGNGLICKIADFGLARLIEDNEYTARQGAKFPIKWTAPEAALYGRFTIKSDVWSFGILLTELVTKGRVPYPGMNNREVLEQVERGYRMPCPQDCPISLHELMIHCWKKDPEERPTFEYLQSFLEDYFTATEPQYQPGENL
# Method in brief: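 Recombinant enzyme with fluorescent substrate, product separated by electrophoretic mobility shift; read 1 h after dosing. Duplicate 25 uM single-point screen, actives retested in concentration series; loss of signal vs DMSO.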
# [7] = biological target: Mitogen-activated protein kinase 3 (Homo sapiens) (UniProt P27361); assay: NVS_ENZ_hMAPK3: NovaScreen (NVS) Enzymatic Assay for human Mitogen-Activated Protein Kinase 3 (MAPK 3) (AID 2283177)
# Mitogen-activated protein kinase 3 (Homo sapiens), sequence (P27361 whole entry, looked up): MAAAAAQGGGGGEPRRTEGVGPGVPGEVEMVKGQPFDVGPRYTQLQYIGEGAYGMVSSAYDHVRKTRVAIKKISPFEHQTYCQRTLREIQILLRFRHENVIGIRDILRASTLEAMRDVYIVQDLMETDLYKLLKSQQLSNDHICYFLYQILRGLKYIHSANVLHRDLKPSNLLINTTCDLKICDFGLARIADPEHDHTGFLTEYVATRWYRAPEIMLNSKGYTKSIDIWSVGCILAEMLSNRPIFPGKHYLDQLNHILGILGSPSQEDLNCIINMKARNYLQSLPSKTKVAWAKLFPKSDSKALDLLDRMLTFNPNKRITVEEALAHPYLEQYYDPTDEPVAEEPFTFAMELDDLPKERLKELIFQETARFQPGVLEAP
# Method in brief: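 Cell-free enzymatic assay with recombinant protein and specific substrate; fluorescence and electrophoretic mobility shift read-out 1 h after dosing. Primary screen duplicate at 25 uM; actives then run in concentration-response up to 50 uM, loss of signal versus DMSO.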
# [8] = biological target: human Janus Kinase 2 (Jak2), JAK2 (gene 3717) (UniProt O60674); assay: NVS_ENZ_hJak2: NovaScreen (NVS) Enzymatic Assay for human Janus Kinase 2 (Jak2) (AID 2283169)
# human Janus Kinase 2 (Jak2), JAK2 (gene 3717), sequence (O60674 whole entry, looked up): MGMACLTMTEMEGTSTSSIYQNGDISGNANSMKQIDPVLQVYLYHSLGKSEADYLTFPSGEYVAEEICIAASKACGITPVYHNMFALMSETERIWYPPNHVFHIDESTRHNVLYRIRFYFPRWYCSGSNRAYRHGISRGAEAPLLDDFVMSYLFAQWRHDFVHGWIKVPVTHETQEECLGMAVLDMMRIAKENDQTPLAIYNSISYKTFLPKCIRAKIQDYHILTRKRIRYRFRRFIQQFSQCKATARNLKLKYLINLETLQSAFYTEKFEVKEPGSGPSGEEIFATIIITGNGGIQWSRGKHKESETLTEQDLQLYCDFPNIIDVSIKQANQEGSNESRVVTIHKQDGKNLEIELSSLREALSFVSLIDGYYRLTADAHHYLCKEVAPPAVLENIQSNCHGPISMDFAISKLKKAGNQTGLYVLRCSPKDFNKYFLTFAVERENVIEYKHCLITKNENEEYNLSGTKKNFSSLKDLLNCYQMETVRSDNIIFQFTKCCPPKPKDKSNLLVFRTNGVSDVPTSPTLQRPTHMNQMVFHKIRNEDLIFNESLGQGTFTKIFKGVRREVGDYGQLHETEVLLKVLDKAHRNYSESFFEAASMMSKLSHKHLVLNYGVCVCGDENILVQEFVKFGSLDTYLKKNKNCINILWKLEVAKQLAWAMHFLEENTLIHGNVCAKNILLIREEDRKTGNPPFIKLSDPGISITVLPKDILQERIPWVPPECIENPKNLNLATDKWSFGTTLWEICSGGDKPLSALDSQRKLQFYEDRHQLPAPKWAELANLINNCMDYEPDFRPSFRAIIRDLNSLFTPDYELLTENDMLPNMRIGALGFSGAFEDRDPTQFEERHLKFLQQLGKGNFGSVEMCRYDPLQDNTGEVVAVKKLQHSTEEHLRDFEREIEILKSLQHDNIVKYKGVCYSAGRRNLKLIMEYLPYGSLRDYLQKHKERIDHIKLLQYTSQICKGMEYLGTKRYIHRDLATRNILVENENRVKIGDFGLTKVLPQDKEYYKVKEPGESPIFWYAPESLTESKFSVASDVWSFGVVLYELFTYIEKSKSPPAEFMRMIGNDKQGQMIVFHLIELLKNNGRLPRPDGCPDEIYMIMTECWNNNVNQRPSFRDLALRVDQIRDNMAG
# Method in brief: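 Cell-free recombinant human JAK2 enzyme activity assay, fluorescence/electrophoretic mobility shift read 1 h after dosing. Screened in duplicate at 25 uM, then concentration-response up to 50 uM; activity as signal loss relative to DMSO.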
# [9] = biological target: human LYN Proto-Oncogene, Src family Tyrosine Kinase (LynA), LYN (gene 4067) (UniProt P07948); assay: NVS_ENZ_hLynA: NovaScreen (NVS) Enzymatic Assay for human LYN Proto-Oncogene, Src family Tyrosine Kinase (LynA) (AID 2283173)
# human LYN Proto-Oncogene, Src family Tyrosine Kinase (LynA), LYN (gene 4067), sequence (P07948 whole entry, looked up): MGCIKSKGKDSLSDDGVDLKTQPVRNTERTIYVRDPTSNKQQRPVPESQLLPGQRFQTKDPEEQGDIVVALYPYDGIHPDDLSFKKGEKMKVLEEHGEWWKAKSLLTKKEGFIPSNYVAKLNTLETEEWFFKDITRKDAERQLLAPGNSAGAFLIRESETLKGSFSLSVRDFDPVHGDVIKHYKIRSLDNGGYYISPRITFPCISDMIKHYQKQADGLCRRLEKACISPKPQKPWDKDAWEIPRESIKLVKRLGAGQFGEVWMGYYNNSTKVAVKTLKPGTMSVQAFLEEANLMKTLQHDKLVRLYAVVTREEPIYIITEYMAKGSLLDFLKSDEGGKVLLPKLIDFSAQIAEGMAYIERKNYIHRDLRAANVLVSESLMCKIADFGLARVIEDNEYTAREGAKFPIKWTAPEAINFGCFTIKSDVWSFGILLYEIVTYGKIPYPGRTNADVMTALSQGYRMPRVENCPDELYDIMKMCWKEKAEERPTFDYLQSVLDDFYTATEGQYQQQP
# Method in brief: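 Recombinant kinase with fluorescent substrate; product separated from substrate by electrophoretic mobility shift and read 1 h after dosing. Duplicate screen at 25 uM, then concentration-response up to 50 uM; activity scored as signal loss against DMSO.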
# [10] = biological target: human c-Jun N-terminal Kinases (JNK2), MAPK9 (gene 5601) (UniProt P45984); assay: NVS_ENZ_hJNK2: NovaScreen (NVS) Enzymatic Assay for human c-Jun N-terminal Kinases (JNK2) (AID 2283171)
# Method in brief: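 Cell-free recombinant human JNK2 activity assay; fluorescent substrate and product separated by electrophoretic mobility shift, read 1 h after dosing. Primary duplicate screen at 25 uM; actives run in concentration-response up to 50 uM, relative to DMSO.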
structure (smiles),measurement,setting,value
OCc1ccccc1,outcome,[1],inactive
S=P(N1CC1)(N1CC1)N1CC1,outcome,[2],inactive
c1ccc2cc3ccccc3cc2c1,outcome,[3],inactive
CCCOc1ccc(S(=O)(=O)N2CCN(CC)CC2)cc1-c1nc2c(CC)n(Cc3ccccn3)nc2c(=O)[nH]1,outcome,[4],inactive
CCCCCCCC1CCC(=O)O1 (stereo not given),outcome,[1],inactive
c1ccc2c(c1)-c1cccc3c1c-2cc1ccccc13,outcome,[3],inactive
Cc1nc(-c2ccccn2)ncc1C(=O)Nn1cc(C)c2cc(F)ccc21,outcome,[2],inactive
same,outcome,[5],inactive
Cn1c(=O)c2[nH]cnc2n(C)c1=O,outcome,[3],inactive
CCCCCCCCN(C)C,outcome,[2],inactive
OC[C@H]1O[C@@H]2O[C@H]3[C@H](O)[C@@H](O)[C@@H](O[C@H]4[C@H](O)[C@@H](O)[C@@H](O[C@H]5[C@H](O)[C@@H](O)[C@@H](O[C@H]6[C@H](O)[C@@H](O)[C@@H](O[C@H]7[C@H](O)[C@@H](O)[C@@H](O[C@H]1[C@H](O)[C@H]2O)O[C@@H]7CO)O[C@@H]6CO)O[C@@H]5CO)O[C@@H]4CO)O[C@@H]3CO,outcome,[1],inactive
COc1cc2c(c(OC)c1OC)-c1ccc(OC)c(=O)cc1[C@@H](NC(C)=O)CC2,outcome,[5],inactive
CCCCCCCC/C=C\CCCCCCCC(=O)OC[C@@H](O)[C@H]1OC[C@H](O)[C@H]1O,outcome,[6],inactive
same,outcome,[1],inactive
same,outcome,[7],inactive
NC(=O)NN=Cc1ccc([N+](=O)[O-])o1,AC50,[5],1260 nM (active)
same,outcome,[1],inactive
OCCOCCOCCO,outcome,[2],inactive
O=C(NO)C1(NS(=O)(=O)c2ccc(Oc3ccc(F)cc3)cc2)CCOCC1,outcome,[2],inactive
same,outcome,[6],inactive
same,outcome,[1],inactive
same,outcome,[8],inactive
same,outcome,[9],inactive
same,outcome,[3],inactive
CCc1ccc(O)c(C(C)(C)C)c1,outcome,[8],inactive
c1ccc(C(O[C@@H]2CCCN(CCc3ccc4c(c3)OCO4)C2)c2ccccc2)cc1,outcome,[1],inactive
NNC(=O)c1ccncc1,outcome,[3],inactive
c1ccc2ncccc2c1,outcome,[3],inactive
CCCC(CCC)C(=O)O,outcome,[6],inactive
same,outcome,[1],inactive
same,outcome,[10],inactive
same,outcome,[7],inactive
OC(CCl)CCl,outcome,[3],inactive
OC(Cn1cncn1)(Cn1cncn1)c1ccc(F)cc1F,outcome,[8],inactive
O=C(O)c1cccc(C[C@@H]2COc3ccc(OCc4nc5cc(F)ccc5s4)cc3[C@@H]2O)c1,outcome,[1],inactive
CCCCC(CC)C(=O)OCCOCCOCCOC(=O)C(CC)CCCC (stereo not given),outcome,[3],inactive
C[C@]12C=CC(=O)C=C1CC[C@H]1[C@@H]3C[C@@H](O)[C@](O)(C(=O)CO)[C@@]3(C)C[C@H](O)[C@@]12F,outcome,[1],inactive
O=C(O)c1ccc2c(c1)nc(C(=O)NC1CCN(C3CC3)CC1)n2Cc1cc(-c2ccc(Cl)s2)on1,outcome,[1],inactive
same,outcome,[8],inactive
same,outcome,[7],inactive
CC[C@H](C)C(=O)O[C@H]1C[C@H](O)C=C2C=C[C@H](C)[C@H](CC[C@@H](O)C[C@@H](O)CC(=O)O)[C@H]21,outcome,[7],inactive
Cc1ncc([C@@H](CCCCCCc2ccc3c(n2)NCCC3)CC(=O)O)cn1,outcome,[1],inactive
same,outcome,[3],inactive
OCCNCCO,outcome,[1],inactive
OCC(CO)(CO)CO,outcome,[2],inactive
OCc1c[nH]c2ccccc12,outcome,[2],inactive
O=c1[nH]cnc2c1ncn2[C@H]1CC[C@@H](CO)O1,outcome,[2],inactive
same,outcome,[5],inactive
same,outcome,[1],inactive
same,outcome,[7],inactive
